Data as given in PubChem BioAssay AID738 (SRMLSC, 2007).
Out of some 98,000 compounds screened, about 4,900 (5%) were called active. No stated cut-off is given here; in the data, active means inhibition above about 30%; inactive means the rest. The list comes from a sample in which actives are over-represented; it also holds similar structures and randomly drawn compounds.

assay: yeast control strain growth suppression – counter-screen for post-Golgi transport modulator project, primary screen (AID 738); conditions: efflux-deficient yeast background strain, growth absorbance A615, 16 h; at 10 µM; stronger effect = higher value

Row | SMILES | inhibition
1 | O=C1N(Cc2ccc3c(c2)OCO3)c2ccccc2C1(O)c1c[nH]c2ccccc12 (configuration not stated) | 38.7% (active)
2 | CCOC(=O)c1[nH]c2ccccc2c1N=C(C)N(CC)CC | -8.42% (inactive)
3 | CCCCNC(=O)CSc1nc2ccc(NC(=O)CSc3nnc(COc4ccccc4C)n3C)cc2s1 | -0.61% (inactive)
4 | COc1ccc(CNC(=O)C2CCC(CNc3c(N4CCOCC4)c(=O)c3=O)CC2)cc1 (configuration not stated) | 3.7% (inactive)
5 | COc1ccc(NC(=O)/C(Cl)=C(/Cl)S(=O)Cc2ccc(C)cc2)cn1 (configuration not stated) | 102% (active)
6 | CC1CC2=C(CC1/C=N/NC(N)=S)C(C)(C)CCC2 (configuration not stated) | 90.2% (active)
7 | CC(Sc1nnc(Cc2ccc([N+](=O)[O-])cc2)o1)C(N)=O (configuration not stated) | 5.64% (inactive)
8 | O=c1c2ccccc2c(-c2ccc(F)cc2)nn1-c1ccc(C(F)(F)F)cc1 | 23.4% (inactive)
9 | O=C(CCc1ccc(S(=O)(=O)NC2CCCCC2)cc1)NCc1ccccc1 | 1.21% (inactive)
10 | O=C(Nc1cccc2ncccc12)c1ccc(-c2ccc(Cl)cc2Cl)o1 | 37.2% (active)
11 | CCn1c(SCC(=O)Nc2nc3ccc(OC)cc3s2)nnc1-c1ccoc1C | 19.9% (inactive)
12 | COc1ccc2[nH]c(=O)c(CN(Cc3nnnn3CCc3ccccc3)CC3CCCO3)cc2c1 (configuration not stated) | 5.93% (inactive)
13 | O=C(COC(=O)c1ccccc1SCC(=O)NC1CCCCC1)NC1CCCCC1 | 0.43% (inactive)
14 | Cc1nn(C)c(Oc2ccccc2)c1CCNS(=O)(=O)c1ccc(F)cc1 | -2.45% (inactive)
15 | Cn1nc(-c2ccc(Cl)cc2)c2cc(C(=O)NCc3ccco3)sc21 | 34.4% (active)
16 | CCOC(=O)Cc1csc(NC(=O)CSc2nc(C)cc(=O)[nH]2)n1 | 3.73% (inactive)
17 | S=C(NCc1ccc(Cl)cc1)NC12CC3CC(CC(C3)C1)C2 | 69.2% (active)
18 | CC(Oc1ccc(Cl)cc1Cl)C(=O)/C=C/N(C)C (configuration not stated) | 27.4% (inactive)
19 | C=CCn1c(C)cc(C(=O)CN2C(=O)c3ccccc3C2=O)c1C | 11.4% (inactive)
20 | COc1cc(OC)c(NC(=O)c2ccc(Br)o2)cc1Cl | 2.65% (inactive)
21 | CC1(C)CCCC2=C1CC1C(=O)N(c3ccccc3)C(=O)C1C2 (configuration not stated) | 18.5% (inactive)

Row | SMILES | inhibition
22 | Cc1ccc(C(=O)N2CCN(C(=O)N3CCOCC3)CC2)cc1 | -1.43% (inactive)
23 | CC1CCCC(C)N1CCCNC(=O)c1cc2c(=O)n(C)c3ccccc3c2n1C (configuration not stated) | 1.45% (inactive)
24 | N#C/C(=C(/O)Cc1cccc2ccccc12)c1nc2ccccc2s1 | 0.29% (inactive)
25 | CCCN(CCC)C(=O)C1c2ccccc2Oc2ccccc21 | 31.5% (active)
26 | O=C(COc1ccc(Br)cc1F)NC1CCN(Cc2ccccc2)CC1 | 37.7% (active)
27 | CCN(CC)S(=O)(=O)c1ccc2nc(COC(=O)c3n[nH]c4ccccc34)[nH]c2c1 | 7.74% (inactive)
28 | O=C(NCCc1ccccn1)c1cc(C(=O)C2CCCCC2)c[nH]1 | -1.83% (inactive)
29 | Cc1cc(C(=O)OCC(=O)Nc2ccc(F)c(F)c2)c(C)o1 | 8.41% (inactive)
30 | CCn1c(O)c2ccc(C(=O)N=NC(=O)c3cccnc3)cc2c1O | 1.24% (inactive)
31 | COc1ccc(OCC(=O)NNC(=O)c2ccc(-c3ccccc3)cc2)cc1 | -1.92% (inactive)
32 | Cc1ccccc1C(=O)N1CCC(C(=O)Nc2ccc(S(=O)(=O)N(C)C(C)C)cc2)CC1 | -2.28% (inactive)
33 | COCc1cc(C)nc2sc(C(=O)NC3CCCCC3)c(N)c12 | 8.15% (inactive)
34 | CCN(Cc1cc2cc(C)ccc2[nH]c1=O)S(=O)(=O)c1ccccc1 | 32.2% (active)
35 | Cc1cc(C)c([N+](=O)[O-])cc1-c1ccc(/C=N/NC(=O)c2nonc2N)o1 | 8.91% (inactive)
36 | CC(C)c1cc(C(N)=O)c(NC(=O)c2cccc(COc3ccc(Br)cc3)c2)s1 | 15.8% (inactive)
37 | Cc1ccc(S(=O)(=O)Nc2nc3ccccc3nc2N2CCc3ccccc3C2)cc1 | 19.2% (inactive)
38 | O=c1c(-c2ccccc2)coc2c(CN3CCOCC3)c(O)ccc12 | 10.4% (inactive)
39 | COc1ccc(/C=C2\CCCC3C2=NN(C(=O)c2scnc2C)C3c2ccc(OC)cc2)cc1 (configuration not stated) | 9.28% (inactive)
40 | COC(=O)Nc1c(C)n(C)n(-c2ccccc2)c1=O | 6.08% (inactive)
41 | COC(=O)c1ccc(C(=O)OC)c(NC(=S)N2CCCCC2)c1 | 5.49% (inactive)
42 | CC(=O)NNc1cc(=O)c2c(=O)n(C)c(=O)n(C)c2[nH]1 | 0.97% (inactive)

Row | SMILES | inhibition
43 | Cc1nc(SCC(=O)N2CCc3ccccc3C2)c2c(C)c(C)sc2n1 | 49.5% (active)
44 | Cn1cccc1Cc1nnc(SCC(=O)NCCc2ccccc2)n1-c1ccc(F)cc1 | 2.46% (inactive)
45 | Cc1cc(C)c(NC(=O)CS(=O)CC(=O)Nc2cccnc2)c(C)c1 (configuration not stated) | -5.42% (inactive)
46 | Cc1ccc(N2C(=O)C(Cc3ccccc3)NC2=S)cc1 (configuration not stated) | 5.73% (inactive)
47 | O=C(Cn1cnc2c(cnn2-c2ccccc2)c1=O)NCc1ccccc1 | 2.17% (inactive)
48 | O=S(=O)(c1ccc(F)cc1)n1ccc(-c2cnc(-c3ccccc3)s2)n1 | 6.8% (inactive)
49 | CCOC(=O)C1CCN(C(=O)c2oc3ccc(S(=O)(=O)N4CCCCCC4)cc3c2C)CC1 | 8.75% (inactive)
50 | Cc1cc2c(c(=O)n1C)C(C(C)C)C(C#N)=C(N)O2 (configuration not stated) | -3.4% (inactive)
51 | COc1ccc(C(=O)NC(=S)NNC(=O)CCc2ccccc2)cc1 | 31.5% (active)
52 | CCn1c(C)nc2c1C(=O)c1ccccc1C2=O | 4.03% (inactive)
53 | O=[N+]([O-])c1ccccc1NCc1ccc(Cl)cc1 | 9.17% (inactive)
54 | C=CCn1c(SCC(=O)NCc2ccccc2)nnc1-c1cc(Br)ccc1O | 1.48% (inactive)
55 | c1ccc(CSc2nnc(-c3ccco3)n2Cc2ccccc2)cc1 | 38.6% (active)
56 | COc1ccccc1NC(=S)NC(=O)C(C)C | 12.3% (inactive)
57 | C=CCOC(=O)C1=C(C)NC(SCC(=O)OCC)=C(C#N)C1c1ccc(C)cc1 (configuration not stated) | 18.4% (inactive)
58 | Cc1ccc(C2CC2C(=O)NN)cc1 (configuration not stated) | -1.07% (inactive)
59 | CC(C)c1ccc(Nc2ncccc2C#N)cc1 | 7.46% (inactive)
60 | O=c1oc2c(CN3CCCCC3)c(O)ccc2c2c1CCCCC2 | -5.61% (inactive)
61 | Cc1ccc2cccc(S(=O)(=O)N3CCN(c4ccccc4F)CC3)c2n1 | 37.7% (active)
62 | Cc1cc(-c2ccccc2)n2nc(C)c(-c3ccccc3)c2n1 | 0.91% (inactive)
